Results: PubChem BioAssay AID651800 (The Scripps Research Institute Molecular Screening Center, 2012)
Hit rate of the full screen: of about 360,000 compounds, about 1,300 (0.36%) were called active. Many of the other results were omitted from the sample, so actives are more common in it than they were. Values without a mark were called inactive. Cut-off read from the data, not from the text of the source: active = inhibition above about 19%; inactive = the rest.

The compounds below were run on T-cell receptor (TCR) (assay: inhibitors of human TCR-CD3 interaction, primary screen, biochemical, fluorescence, TAMRA-labeled TCR probe (AID 651800;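 note: recombinant mutant TCR 2C K166C tagged with TAMRA read by polarization; 0% = receptor in buffer alone and 100% = receptor with positive control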)). Details: at 9.4 µM, hits give high values.

| SMILES | inhibition |
| --- | --- |
| Cc1ccc(N(C)C(=O)Oc2cccc3ccc(C)nc23)cc1 | 1.25% |
| CCCCn1c(O)c(C(CC)=NCc2ccco2)c(=O)[nH]c1=O | -3.64% |
| COc1ccc(NC(=O)c2cn(CCC#N)nc2-c2ccc([N+](=O)[O-])cc2)cc1 | 6.55% |
| CCCCCCN=C(CC)c1c(O)n(CCCC)c(=O)[nH]c1=O | 0.66% |
| CC/C(=N\NC(=O)c1ccccc1O)c1c(O)n(Cc2ccccc2)c(=O)[nH]c1=O | 28.9% (active) |
